The structures appear in SMILES notation. Values without a mark were called inactive. Records with an inconclusive call do not appear. Active and inactive are the calls of the source. Unless noted, the call rests on the fitted dose curve; in most records, active means well fitted curve in either direction with a large enough effect (not every such curve was filed as active); inconclusive means small, poorly fitted or top-dose-only effect, or another doubt; inactive means flat fitted curve, though single readings scatter.

Test [1] addresses Lysosomal acid glucosylceramidase (Homo sapiens) (UniProt P04062). The test is described as follows: Glucocerebrosidase-p2 (AID 348; in the data active means potency below about 10 µM; further: potency means the concentration at half of the fitted maximal effect). Particulars: purified GBA, blue fluorogenic substrate, 40 min. In a few lines: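 Normal human glucocerebrosidase (0.2 nM) with blue fluorogenic substrate (80 uM final) in citrate/phosphate pH 5.9 with 10mM sodium taurocholate, 0.01% tween-20; 40 min RT, NaOH/glycine stop; fluorescence Ex 365/Em 440; AC50 from a titration from 0.6 nM upwards.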

A short description of test [2]: AP1 Signaling Pathway (AID 357).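 Further: ME-180 reporter cells stimulated with EGF at its EC50 level; on the % scale 0 is the no-effect control and ±100 the full control effect.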 Particulars: ME-180 AP-1-bla reporter, EGF-induced, beta-lactamase ratio, 5 h; at 7.69 µM (top of the series) unless noted. In a few lines:
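Read-out was the 460nm/530nm emission ratio (excitation 405nm) after CCF4 loading for 2.5 hours at room temperature. Cells carried an AP-1-driven beta-lactamase reporter, were stimulated with EC50 EGF plus compound for 5 hours, and AC50 values came from titrations.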

For test [3], the target named is Cytochrome P450 1A2 (Homo sapiens) (UniProt P05177). Briefly: p450-cyp1a2 (AID 410; calls by dose curve; further: potency means the concentration at half of the fitted maximal effect). The method, boiled down: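 Luminescent demethylation readout: Luciferin-ME (100uM, equal to Km) turned over by 20nM CYP1A2 for 60 min at room temperature after NADPH regeneration addition, following 10 min compound preincubation. Normalization used 57 uM furafylline as full inhibition.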
Chain of Cytochrome P450 1A2 (Homo sapiens) (P05177 whole entry, looked up): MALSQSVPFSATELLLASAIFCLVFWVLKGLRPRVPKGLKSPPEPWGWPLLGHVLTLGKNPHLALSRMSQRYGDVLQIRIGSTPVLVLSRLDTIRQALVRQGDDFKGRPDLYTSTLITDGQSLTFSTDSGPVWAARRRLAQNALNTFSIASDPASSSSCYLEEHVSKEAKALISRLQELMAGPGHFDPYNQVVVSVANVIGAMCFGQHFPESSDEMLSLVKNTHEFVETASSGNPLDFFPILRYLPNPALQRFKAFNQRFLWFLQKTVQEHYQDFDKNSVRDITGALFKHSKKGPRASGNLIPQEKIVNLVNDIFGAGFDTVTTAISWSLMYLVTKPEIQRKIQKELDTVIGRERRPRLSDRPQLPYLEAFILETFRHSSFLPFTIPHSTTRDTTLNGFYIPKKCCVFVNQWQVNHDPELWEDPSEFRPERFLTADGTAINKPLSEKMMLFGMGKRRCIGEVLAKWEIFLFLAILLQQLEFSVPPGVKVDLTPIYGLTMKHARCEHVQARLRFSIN

Test [4] can be described thus: NFAT Signaling Pathway (AID 444).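 Further: carbachol stimulus at about its EC50 of 1 µM final; on the % scale 0 is the no-effect control and ±100 the full control effect.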 The conditions noted are these: Jurkat NFAT-bla M1, carbachol, beta-lactamase ratio, 5 h; at 7.69 µM (top of the series) unless noted. The method, boiled down:
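Jurkat cells with NFAT-driven β-lactamase reporter and co-expressed M1 receptor, stimulated with carbachol (final 1 uM, ~EC50), compound titration, 5 h at 37 °C. CCF4 loaded 1 h at RT; 460/530 nm ratio gave %activity and AC50.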

Test [5] in a line: Stat Signaling Pathway (AID 446).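 Further: ME-180 cervical cancer cells given 40 pM IL-6 alongside compound; SIE-controlled beta-lactamase reporter measured as 460/530 nm FRET emission ratio; on the % scale 0 is the no-effect control and ±100 the full control effect.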 The conditions noted are these: ME-180 SIE beta-lactamase reporter, IL-6 stimulated, 5 h; at 7.69 µM (top of the series) unless noted. The method, boiled down:
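FRET read-out (405 nm excitation, 460/530 nm emission) of a beta-lactamase reporter under a STAT-inducible element in ME-180 cervical carcinoma cells. Cells with compound receive 40 pM IL-6 for 5 h. Values are normalised to AC90 stimulation and AC90 JAK-inhibitor controls.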

Test [6] deals with Glucocorticoid receptor (Homo sapiens) (UniProt P04150). Briefly: GR-GFP Redistribution (AID 450;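 active means compounds whose dose series gives a full or clear partial fitted curve of increased nuclear translocation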; further: potency means the concentration at half of the fitted maximal effect). The conditions noted are these: U2OS GR-GFP nuclear translocation, laser cytometry, 2 h.
Chain of Glucocorticoid receptor (Homo sapiens) (P04150 whole entry, looked up, the tested form may be a part): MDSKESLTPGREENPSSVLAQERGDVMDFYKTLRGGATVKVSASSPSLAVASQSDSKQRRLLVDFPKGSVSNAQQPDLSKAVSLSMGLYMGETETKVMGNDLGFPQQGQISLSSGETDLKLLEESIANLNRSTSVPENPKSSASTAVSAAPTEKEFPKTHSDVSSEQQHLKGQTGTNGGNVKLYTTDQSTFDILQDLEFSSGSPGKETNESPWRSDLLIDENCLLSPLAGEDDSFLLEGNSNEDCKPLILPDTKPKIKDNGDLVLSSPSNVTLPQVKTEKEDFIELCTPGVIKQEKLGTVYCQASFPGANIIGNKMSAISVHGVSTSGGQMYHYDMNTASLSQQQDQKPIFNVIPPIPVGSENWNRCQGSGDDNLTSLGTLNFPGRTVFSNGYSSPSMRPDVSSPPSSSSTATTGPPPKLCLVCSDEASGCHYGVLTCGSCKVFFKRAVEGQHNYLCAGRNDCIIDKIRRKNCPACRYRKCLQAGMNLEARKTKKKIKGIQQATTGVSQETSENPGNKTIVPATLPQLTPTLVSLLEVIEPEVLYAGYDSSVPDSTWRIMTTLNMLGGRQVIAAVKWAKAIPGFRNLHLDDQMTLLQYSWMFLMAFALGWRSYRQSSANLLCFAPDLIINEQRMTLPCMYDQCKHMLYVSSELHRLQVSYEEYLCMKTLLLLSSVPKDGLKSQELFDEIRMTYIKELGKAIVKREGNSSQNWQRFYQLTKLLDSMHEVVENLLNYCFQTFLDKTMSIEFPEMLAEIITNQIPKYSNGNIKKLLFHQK
Test [7] has the same target. The test is described as follows: GR-EFC Redistribution (AID 451; calls by dose curve; further: potency means the concentration at half of the fitted maximal effect). Particulars: CHO-K1 GR-EFC translocation, beta-gal luminescence, 2 h. The method, boiled down: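 CHO-K1 cells expressing nuclear EA and GR-ED fragments of b-gal; compounds titrated up to 46 uM final, 2 h at 37 C. GR nuclear translocation read as complemented b-gal luminescence after 1 h RT detection.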

Test [8] concerns the target Mitogen-activated protein kinase 10 (Mus musculus) (UniProt Q61831). The test is described as follows: JNK3 AlphaScreen Assay (AID 530).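 Further: kinase came from lysate of stimulated human HepG2 cells; signal reports phosphorylation of biotinylated GST-cJun 1-79 at Ser73 with 10 µM ATP; on the % scale 0 is the no-effect control and ±100 the full control effect.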 In a few lines:
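Activity was read by AlphaScreen after JNK3-containing HepG2 lysate (cytokine pre-activated) phosphorylated biotinylated GST-cJun with 10 uM ATP at room temperature. Phospho-Ser73 cJun antibody with Protein-A acceptor beads provided detection.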
For orientation: In Alpha technology, singlet oxygen from a donor bead excites a nearby acceptor bead.

For test [9], the target named is 3',5'-cyclic-AMP phosphodiesterase 4B (Homo sapiens) (UniProt Q07343). Briefly: qHTS Assay for Inhibitors of PDE-IV (AID 607; active means well fitted activation curve with a large enough effect in the main read-out, with a control signal flat, not every such curve was filed as active; further: % of control where 0% means no effect). In a few lines:
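Cell-based read-out of cAMP via a modified cyclic nucleotide-gated channel and membrane potential dye (535/590 nm) in HEK293 cells expressing PDE4 endogenously. Compounds tested up to 22.9 uM final; 100 uM RO 20-1724 reference.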

A short description of test [10]: Confirmation and Secondary Assay for Modulators of Hemoglobin Beta Chain Splicing at IVS2 654 locus (AID 910; active means well fitted curve in the direction sought with a large enough effect; an effect the other way counts as inactive or inconclusive;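 further: HeLa cells stably carrying EGFP split by mutant beta-globin IVS2-654 intron; % of control where 0% means no effect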). The method, boiled down:
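HeLa cells stably expressing EGFP interrupted by β-globin IVS2-654 intron, seeded overnight in Opti-MEM/2% FCS, then treated 2 days at 37 °C. Restored splicing read as total peak GFP intensity per well by laser scanning cytometry (488 nm excitation, 500–520 nm emission); 500 nM antisense PNA as control.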

Test [11] in a line: Confirmation and Secondary Assay for Modulators of Hemoglobin Beta Chain Splicing at IVS2 705 locus (AID 930; active means well fitted curve in the direction sought with a large enough effect; an effect the other way counts as inactive or inconclusive;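 further: HeLa cells stably expressing the EGFP-705 splicing reporter; GFP fluorescence per well restored by corrected splicing of the IVS2-705 intron in EGFP; % of control where 0% means no effect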). The method, boiled down:
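Stable HeLa line with EGFP disrupted by mutant beta-globin intron 2 (705). Overnight attachment, then 2 days of compound at 37C, 5% CO2. Signal: peak GFP intensity summed over objects 5-250 µm.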

Test [12] concerns the target Ubiquitin carboxyl-terminal hydrolase 1 (Homo sapiens) (UniProt O94782). The test is described as follows: Inhibitors of USP1/UAF1: Pilot qHTS (AID 504865; active means well fitted curve in the direction sought with a large enough effect; an effect the other way counts as inactive or inconclusive;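 further: rhodamine fluorescence freed from ubiquitin-rhodamine substrate followed over time; top concentration of the series differs between compounds; on the % scale 0 is the no-effect control and ±100 the full control effect; nearly all actives have a fitted effect of over 35% in size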). In a few lines: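 1nM USP1/UAF1 + cpd, 15 min RT; start w/ Ub-Rho 150nM final; kinetic FL 480/540 nm, 6 reads q60 s. Buffer 50mM HEPES pH 7.8, 0.5mM EDTA, 1mM TCEP, 0.01% Tween-20, 0.1 mg/ml BSA.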
For orientation: Quantitative high-throughput screening tests each substance at several concentrations.

Test [13] is described as follows: Primary qHTS for small molecule stabilizers of the endoplasmic reticulum resident proteome: Secreted ER Calcium Modulated Protein (SERCaMP) assay (AID 1508630; active means well fitted curve in the direction sought with a large enough effect; an effect the other way counts as inactive or inconclusive; further: on the % scale 0 is the no-effect control and ±100 the full control effect). In a few lines:
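The SH-SY5Y reporter protocol was run at 3 concentrations up to 38.3 uM (primary) or 11 concentrations (follow-up): 16 h compound, 100 nM thapsigargin for 4 h, then extracellular luciferase luminescence.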

Test [14] addresses Cytochrome P450 3A4 (Homo sapiens) (UniProt P08684). Briefly: qHTS Assay for Inhibitors and Substrates of Cytochrome P450 3A4 (AID 884; active means well fitted curve in the direction sought with a large enough effect; an effect the other way counts as inactive or inconclusive; further: potency means the concentration at half of the fitted maximal effect; nearly all actives have a fitted effect of over 50% in size). The method, boiled down:
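Luminescent readout of luciferin produced by CYP3A4 (20 nM) dealkylation of Luciferin-PPXE, 25 uM (its KM). NADPH-driven reaction ran 60 min at RT after 10 min compound preincubation; data scaled to 57 uM ketoconazole as 100% inhibition.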

Test [15] shares this target. Briefly: qHTS Assay for Activators of Cytochrome P450 3A4 (AID 885; active means well fitted curve in the direction sought with a large enough effect; an effect the other way counts as inactive or inconclusive; further: nearly all actives have a fitted effect of over 65% in size). The method, boiled down: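 Luminescent readout of luciferin formed from 25 uM Luciferin-PPXE (KM level) by 20 nM CYP3A4 in 200 mM KPO4, with 60 min NADPH-driven reaction at room temperature after 10 min compound exposure. Ketoconazole (57 uM) defined 100% inhibition.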
Test [16] addresses Cytochrome P450 2C19 (Homo sapiens) (UniProt P33261). Briefly: qHTS Assay for Inhibitors and Substrates of Cytochrome P450 2C19 (AID 899; active means well fitted curve in the direction sought with a large enough effect; an effect the other way counts as inactive or inconclusive; further: potency means the concentration at half of the fitted maximal effect; nearly all actives have a fitted effect of over 60% in size). In a few lines: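 Luminescent read-out of luciferin formed from Luciferin-H EGE (10uM, equal to KM). Enzyme 5nM in 50mM KPO4; compound added, 10 min at 37C, then NADPH regenerating system for 60 min at 37C. Full inhibition defined by 57uM ketoconazole.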

Test [17] in a line: qHTS Assay for Identification of Small Molecule Agonists for Hypoxia Response Element Signaling Pathway (AID 914; active means well fitted activation curve with a large enough effect in the signal ratio, with a control signal flat, not every such curve was filed as active; the % refers to the signal ratio; further: potency means the concentration at half of the fitted maximal effect). The conditions noted are these: ME-180 (cervical carcinoma) HRE-bla reporter, beta-lactamase ratio, CoCl2, 17 h; activation: stronger effect = higher value. The method, boiled down: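 Reporter activity (beta-lactamase, CCF4 460nm/530nm ratio) in HRE-bla ME-180 cells is recorded after 17 h compound exposure with EC50 CoCl2 at 37 degrees Celsius. AC50 values come from titration data.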

The target in test [18] is Dual specificity protein kinase CLK4 (Homo sapiens) (UniProt Q9HAZ1). The test is described as follows: qHTS Assay for Inhibitors of CDC-like Kinase 4 (ADP-FP Assay) (AID 1795; active means well fitted curve in the direction sought with a large enough effect; an effect the other way counts as inactive or inconclusive;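 further: recombinant human CLK4 phosphorylating RS repeat peptide at 1 µM ATP; on the % scale 0 is the no-effect control and ±100 the full control effect; nearly all actives have a fitted effect of over 60% in size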). In a few lines: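 FP readout: Orange Transcreener ADP2 tracer (4 nM) plus ADP antibody, read after 30 min at room temperature. Kinase step: 6.25 nM Clk4, 100 uM RS peptide, 1 uM ATP, pH 7.5, 1 h.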
Chain of Dual specificity protein kinase CLK4 (Homo sapiens) (Q9HAZ1 whole entry, looked up): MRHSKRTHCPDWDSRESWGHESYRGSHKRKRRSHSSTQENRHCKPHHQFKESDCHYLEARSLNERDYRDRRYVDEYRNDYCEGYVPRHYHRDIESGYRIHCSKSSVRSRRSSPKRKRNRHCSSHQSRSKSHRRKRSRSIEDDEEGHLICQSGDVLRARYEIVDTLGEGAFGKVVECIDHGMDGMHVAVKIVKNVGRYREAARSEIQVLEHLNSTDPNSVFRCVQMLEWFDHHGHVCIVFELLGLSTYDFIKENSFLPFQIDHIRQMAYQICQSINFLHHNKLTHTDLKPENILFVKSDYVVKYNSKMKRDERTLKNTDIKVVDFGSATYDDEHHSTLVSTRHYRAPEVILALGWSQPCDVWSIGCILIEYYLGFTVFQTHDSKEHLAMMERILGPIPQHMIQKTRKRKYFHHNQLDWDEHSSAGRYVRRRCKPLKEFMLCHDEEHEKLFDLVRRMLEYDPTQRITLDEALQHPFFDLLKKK

Chain of Lysosomal acid glucosylceramidase (Homo sapiens) (P04062 whole entry, looked up): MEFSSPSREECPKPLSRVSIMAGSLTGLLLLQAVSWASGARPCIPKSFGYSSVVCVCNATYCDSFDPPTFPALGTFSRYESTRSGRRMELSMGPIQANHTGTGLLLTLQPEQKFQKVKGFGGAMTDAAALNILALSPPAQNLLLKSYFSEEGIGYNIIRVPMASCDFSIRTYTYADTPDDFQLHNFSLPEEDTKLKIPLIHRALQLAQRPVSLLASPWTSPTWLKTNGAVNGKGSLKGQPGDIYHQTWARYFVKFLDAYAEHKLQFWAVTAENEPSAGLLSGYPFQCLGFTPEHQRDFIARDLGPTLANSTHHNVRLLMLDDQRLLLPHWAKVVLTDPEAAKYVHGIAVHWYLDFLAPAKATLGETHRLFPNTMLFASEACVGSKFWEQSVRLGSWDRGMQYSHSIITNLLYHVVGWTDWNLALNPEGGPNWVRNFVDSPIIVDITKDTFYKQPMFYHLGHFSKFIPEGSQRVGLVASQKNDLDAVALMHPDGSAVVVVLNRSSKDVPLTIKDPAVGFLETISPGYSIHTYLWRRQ
Chain of Ubiquitin carboxyl-terminal hydrolase 1 (Homo sapiens) (O94782 whole entry, looked up): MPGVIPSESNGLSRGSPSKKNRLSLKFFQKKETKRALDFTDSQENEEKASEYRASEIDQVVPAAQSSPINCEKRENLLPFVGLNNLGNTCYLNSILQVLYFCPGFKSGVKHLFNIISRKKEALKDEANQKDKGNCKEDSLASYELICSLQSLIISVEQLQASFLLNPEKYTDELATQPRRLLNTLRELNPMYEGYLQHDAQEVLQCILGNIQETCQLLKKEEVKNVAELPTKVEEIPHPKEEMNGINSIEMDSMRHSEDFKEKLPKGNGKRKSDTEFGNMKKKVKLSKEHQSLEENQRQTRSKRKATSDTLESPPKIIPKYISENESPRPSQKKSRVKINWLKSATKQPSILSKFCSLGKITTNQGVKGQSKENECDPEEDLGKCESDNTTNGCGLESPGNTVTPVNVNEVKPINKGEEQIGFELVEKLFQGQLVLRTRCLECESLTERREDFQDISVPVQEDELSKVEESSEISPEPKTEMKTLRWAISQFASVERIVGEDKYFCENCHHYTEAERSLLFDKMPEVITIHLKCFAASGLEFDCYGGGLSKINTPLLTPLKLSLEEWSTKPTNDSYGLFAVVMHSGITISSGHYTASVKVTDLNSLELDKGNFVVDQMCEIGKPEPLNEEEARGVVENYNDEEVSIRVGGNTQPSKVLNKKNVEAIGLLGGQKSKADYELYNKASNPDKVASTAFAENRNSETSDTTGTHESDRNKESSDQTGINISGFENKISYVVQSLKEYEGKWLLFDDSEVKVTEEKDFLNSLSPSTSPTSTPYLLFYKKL
Chain of 3',5'-cyclic-AMP phosphodiesterase 4B (Homo sapiens) (Q07343 whole entry, looked up): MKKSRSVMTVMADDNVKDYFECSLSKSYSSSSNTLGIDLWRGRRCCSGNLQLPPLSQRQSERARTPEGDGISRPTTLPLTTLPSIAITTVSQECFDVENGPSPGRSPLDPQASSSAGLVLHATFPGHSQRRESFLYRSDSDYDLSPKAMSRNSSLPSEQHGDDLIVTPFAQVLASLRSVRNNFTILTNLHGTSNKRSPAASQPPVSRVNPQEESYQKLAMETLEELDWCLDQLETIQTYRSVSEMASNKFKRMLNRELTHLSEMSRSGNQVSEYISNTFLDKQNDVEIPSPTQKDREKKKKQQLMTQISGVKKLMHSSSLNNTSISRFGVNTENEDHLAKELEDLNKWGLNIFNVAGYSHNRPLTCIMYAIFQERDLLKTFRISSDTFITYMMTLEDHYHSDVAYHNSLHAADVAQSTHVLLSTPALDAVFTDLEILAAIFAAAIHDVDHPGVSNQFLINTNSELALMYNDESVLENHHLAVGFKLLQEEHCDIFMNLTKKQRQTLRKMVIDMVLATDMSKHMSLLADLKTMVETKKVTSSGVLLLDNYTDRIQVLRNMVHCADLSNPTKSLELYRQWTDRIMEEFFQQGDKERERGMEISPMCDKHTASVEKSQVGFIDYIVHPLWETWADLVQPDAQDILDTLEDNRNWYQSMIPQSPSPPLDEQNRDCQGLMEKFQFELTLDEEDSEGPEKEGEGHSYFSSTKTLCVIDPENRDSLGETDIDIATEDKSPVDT
Chain of Cytochrome P450 3A4 (Homo sapiens) (P08684 whole entry, looked up): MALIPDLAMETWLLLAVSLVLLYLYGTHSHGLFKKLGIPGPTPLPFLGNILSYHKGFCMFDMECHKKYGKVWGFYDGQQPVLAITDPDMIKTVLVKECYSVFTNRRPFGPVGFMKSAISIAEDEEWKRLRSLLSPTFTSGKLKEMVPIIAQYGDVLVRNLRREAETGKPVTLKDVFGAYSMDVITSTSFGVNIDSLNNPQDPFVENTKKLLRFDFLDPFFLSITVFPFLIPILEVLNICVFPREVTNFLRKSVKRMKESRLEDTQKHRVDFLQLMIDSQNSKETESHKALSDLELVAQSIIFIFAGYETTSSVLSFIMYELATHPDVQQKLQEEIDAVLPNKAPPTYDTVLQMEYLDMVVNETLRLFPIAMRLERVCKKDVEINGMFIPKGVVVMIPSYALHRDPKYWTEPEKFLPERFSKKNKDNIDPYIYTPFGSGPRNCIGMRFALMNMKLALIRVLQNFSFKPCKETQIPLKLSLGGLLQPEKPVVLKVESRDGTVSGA
Chain of Cytochrome P450 2C19 (Homo sapiens) (P33261 whole entry, looked up): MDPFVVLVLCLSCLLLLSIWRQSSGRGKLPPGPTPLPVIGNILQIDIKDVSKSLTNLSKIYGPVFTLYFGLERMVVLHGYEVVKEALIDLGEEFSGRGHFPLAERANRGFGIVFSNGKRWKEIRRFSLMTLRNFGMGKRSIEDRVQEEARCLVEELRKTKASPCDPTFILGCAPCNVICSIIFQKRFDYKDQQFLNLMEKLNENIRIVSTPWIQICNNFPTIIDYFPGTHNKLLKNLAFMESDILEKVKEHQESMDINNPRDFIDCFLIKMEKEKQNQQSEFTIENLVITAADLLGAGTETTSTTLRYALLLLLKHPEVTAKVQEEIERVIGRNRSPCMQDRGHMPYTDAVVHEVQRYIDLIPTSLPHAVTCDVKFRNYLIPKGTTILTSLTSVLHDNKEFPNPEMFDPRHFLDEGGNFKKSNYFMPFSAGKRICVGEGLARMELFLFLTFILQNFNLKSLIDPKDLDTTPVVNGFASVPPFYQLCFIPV

For `FC(F)(F)c1ccccc1-c1cncnc1NCCc1cnc[nH]1`, the Potency in test [1] is above 11.4 µM; in [3], 6.31 µM (active); in [6] it was above 46 µM; in test [7], above 46 µM. The values for the activity change, negative = inhibition in test [2] and in test [4] were -1.69% and -20%, respectively. The activity, negative = inhibition in test [5] is -1.23%. For the same molecule, the Potency entry in [8], in test [9], in [10] and in test [12] was “inactive” each time. For the same molecule, the result in [11] and in test [13] was inactive.
As for `Fc1ccc(Nc2nc(-c3ccoc3)nc3ccccc23)cc1`, the Potency in test [1] was 7.43 µM (active); in [3] it was 0.316 µM (active); in [6] it was above 46 µM; in [7], above 46 µM; in test [14] it was 3.98 µM (active). Further, the activity change, negative = inhibition in test [2] was 11.4%; in test [4], -21.4%. Also, the activity, negative = inhibition in [5] is 4.98%. For the same molecule, the Potency entry in test [8], in [15] and in test [12] was “inactive” each time. Further, the outcome in test [13] was inactive.
With `CN(Cc1ccco1)c1ccnc(-c2ccoc2)n1`, the Potency in test [1] is above 11.4 µM; in test [3] it was 12.6 µM (active); in test [6], above 46 µM; in [7] it was above 46 µM. Besides, the activity change, negative = inhibition was 12% in test [2] and -2.04% in [4]. Besides, the activity, negative = inhibition in test [5] is -14.2%. Moreover, the Potency entry in test [8], in test [9] and in [12] was “inactive” throughout. Moreover, the molecule was classed as inactive in test [11] and in test [13].
`COc1ccc2[nH]cc(CCNc3ccnc(-c4ccoc4)n3)c2c1`: the Potency is above 11.4 µM in [1]; 0.501 µM (active) in [3]; above 46 µM in test [6]; above 46 µM in test [7]; 3.16 µM (active) in test [14]; 0.501 µM (active) in test [16]. The activity change, negative = inhibition in test [2] was -23%; in [4], -2.92%. Besides, the activity, negative = inhibition in test [5] was -23.2%. The Potency result in test [8], in test [9], in test [15] and in test [12] was “inactive” each time. The outcome in test [13] was inactive.
Turning to `Clc1ccccc1-c1nc(NCCN2CCOCC2)c2ccccc2n1`, the activity change, negative = inhibition in [2] is 16%; in test [4], -7.69%. Besides, the Potency was 12.6 µM (active) in [3], above 46 µM in [6], above 46 µM in test [7] and 3.16 µM (active) in [17]. In addition, the activity, negative = inhibition in test [5] is -5.23%. The Potency result in [8], in test [9], in test [15], in test [18] and in test [12] was “inactive” each time. The result in test [13] was inactive.
As for `CC(=O)NCCNc1ncnc2ccc(-c3ccc(C(=O)N(C)C)cc3)cc12`, the Potency is above 11.4 µM in test [1], 25.1 µM (active) in [3], above 46 µM in [6] and above 46 µM in [7]. Further, the activity change, negative = inhibition is -14.6% in test [2] and -1.21% in test [4]. In test [5], the activity, negative = inhibition is -0.482%. Besides, the Potency result in test [8], in test [9] and in test [12] was “inactive” throughout. For the same molecule, the call in [11] and in test [13] was inactive.

(Values after PubChem BioAssay (NCATS).)
